Data reported in the antibiotic and cytotoxicity screens of Wong et al. (2023).
The campaign covered roughly 39,000 compounds. About 3,300 (8.5%) were called active. The entries come from a sample that favours actives as a whole.

The compounds below were run on HepG2 (assay: cytotoxicity call (relative viability < 0.9)). Conditions: 10 µM.

SMILES | cytotoxicity call
CC(Cc1ccc(O)c(O)c1)C(C)Cc1ccc(O)c(O)c1 (stereo unspecified) | inactive
C[C@@H]1CCCCO[C@H](CN(C)Cc2ccc(C(F)(F)F)cc2)[C@@H](C)CN([C@@H](C)CO)C(=O)c2cc(NC(=O)Nc3ccccc3)ccc2O1 | active
C[C@H]1CN([C@@H](C)CO)C(=O)c2cccc(NC(=O)C3CCCCC3)c2O[C@@H]1CN(C)Cc1ccc(C(F)(F)F)cc1 | inactive
C[C@@H]1CN([C@H](C)CO)C(=O)c2cccc(NC(=O)Nc3cccc4ccccc34)c2O[C@H]1CN(C)C(=O)Nc1ccc(F)cc1 | inactive
COc1ccc(S(=O)(=O)N(C)C[C@H]2OCCCC[C@H](C)Oc3ccc(NS(=O)(=O)c4ccc(Cl)cc4)cc3C(=O)N([C@H](C)CO)C[C@H]2C)cc1 | active
C[C@@H]1CCCCO[C@@H](CN(C)C(=O)Nc2cccc3ccccc23)[C@@H](C)CN([C@H](C)CO)C(=O)c2cc(NC(=O)CCC(F)(F)F)ccc2O1 | inactive
O=C(C[C@H]1C[C@@H]2c3cc(NC(=O)c4ccc5c(c4)OCO5)ccc3O[C@@H]2[C@H](CO)O1)NCC(F)(F)F | inactive
Cc1ccc(S(=O)(=O)Nc2ccc3c(c2)C(=O)N([C@@H](C)CO)C[C@@H](C)[C@H](CN(C)C(=O)NC2CCCCC2)OCCCC[C@H](C)O3)cc1 | inactive
C[C@@H]1CN([C@@H](C)CO)C(=O)c2cccc(NC(=O)Nc3ccc4c(c3)OCO4)c2O[C@@H]1CN(C)Cc1ccc(-c2ccccc2)cc1 | active
C[C@H](CO)N1C[C@H](C)[C@H](CN(C)Cc2ccc(C(=O)O)cc2)Oc2ccc(NS(C)(=O)=O)cc2C1=O | inactive
C[C@H](CO)N1C[C@H](C)[C@H](CN(C)S(=O)(=O)c2ccc(Cl)cc2)Oc2ccc(NC(=O)CCN3CCOCC3)cc2C1=O | inactive
Cc1cccc(S(=O)(=O)N2C[C@@H](O)COC[C@H]3O[C@H](CC(=O)NCc4ccncn4)CC[C@@H]32)c1 | inactive
COc1ccccc1-c1cccc(-c2nc(C(=O)Nc3nccs3)cc3c2[C@@H](CCO)N(C(=O)CC2CC2)C3)c1 | active
O=C(C[C@@H]1C[C@H]2c3cc(NS(=O)(=O)c4ccc(F)cc4)ccc3O[C@H]2[C@H](CO)O1)NCc1cccc(F)c1 | inactive
C[C@@H]1CCCCO[C@H](CN(C)Cc2ccc3c(c2)OCO3)[C@@H](C)CN([C@H](C)CO)C(=O)c2cc(NC(=O)Nc3cccc4ccccc34)ccc2O1 | inactive
C[C@H]1CN([C@@H](C)CO)C(=O)c2cccc(NC(=O)c3ccc(-c4nccs4)cc3)c2O[C@H]1CN(C)C(=O)Nc1cccc2ccccc12 | inactive
C[C@@H]1CN([C@@H](C)CO)S(=O)(=O)c2ccc(Br)cc2O[C@H]1CN(C)Cc1ccccc1F | inactive
Cc1noc(C)c1NC(=O)Nc1ccc2c(c1)C(=O)N([C@@H](C)CO)C[C@@H](C)[C@@H](CN(C)Cc1ccc(Cl)c(Cl)c1)OCCCC[C@@H](C)O2 | active
C[C@@H]1CN([C@H](C)CO)C(=O)Cc2cc(NS(=O)(=O)c3cccs3)ccc2O[C@@H]1CN(C)S(=O)(=O)c1ccc(F)cc1 | inactive
Cc1cc(O)c(C(=O)NC(C(=O)NC2C(=O)N3C(C(=O)O)=C(CSc4nnnn4C)CSC23)c2ccc(O)cc2)cn1 (stereo unspecified) | inactive
COc1ccc(CN(C)C[C@H]2Oc3c(NS(C)(=O)=O)cccc3C(=O)N([C@@H](C)CO)C[C@H]2C)cc1 | inactive

SMILES | cytotoxicity call
CN(C)CC(=O)N1CC2(C1)[C@H](c1ccccc1)[C@H](CO)N2S(C)(=O)=O | inactive
CC1CCC2C(C)C(O)OC3OC4(C)CCC1C32OO4 (stereo unspecified) | active
NCCCC[C@@H](N)C(=O)N[C@@H](Cc1c[nH]c2ccccc12)C(=O)N[C@@H](CCCCN)C(=O)O | inactive
CC(C)NC(=O)Nc1ccc2c(c1)C(=O)N([C@@H](C)CO)C[C@H](C)[C@H](CN(C)C(=O)Nc1ccc3c(c1)OCO3)O2 | inactive
C[C@@H]1CN([C@@H](C)CO)C(=O)c2cc(NS(=O)(=O)c3ccc(Cl)cc3)ccc2O[C@@H](C)CCCCO[C@H]1CN(C)S(=O)(=O)c1ccc(Cl)cc1 | inactive
CCOc1cc(OCC)cc(C(=O)N[C@@H](Cc2ccc(-n3cc(CCC(=O)NO)nn3)cc2)C(=O)OC)c1 | inactive
COc1ccc(NC(=O)Nc2ccc3c(c2)C(=O)N([C@H](C)CO)C[C@@H](C)[C@H](CN(C)S(=O)(=O)c2ccc(OC)cc2)OCCCC[C@@H](C)O3)cc1 | active
C[C@@H]1CCCCO[C@H](CN(C)C(=O)c2ccccc2)[C@@H](C)CN([C@H](C)CO)C(=O)c2cc(NS(=O)(=O)c3ccc(Cl)cc3)ccc2O1 | inactive
C[C@@H]1CN([C@H](C)CO)C(=O)Cc2cc(NC(=O)Cn3cnnn3)ccc2O[C@H]1CN(C)C(=O)NC1CCCCC1 | inactive
Cc1ccc(S(=O)(=O)c2c[nH]c(=O)[nH]2)cc1 | inactive
COc1ccc(CN(C)C[C@@H]2OCCCC[C@@H](C)Oc3ccc(NC(=O)Nc4ccc(OC)cc4)cc3C(=O)N([C@H](C)CO)C[C@@H]2C)cc1 | inactive
C[C@H](CO)N1C[C@H](C)[C@@H](CN(C)Cc2ccc(C(=O)O)cc2)Oc2c(NC(=O)C3CC3)cccc2C1=O | inactive
C[C@H](CO)N1C[C@H](C)[C@H](CN(C)C(=O)Nc2cccc(C(F)(F)F)c2)OCc2ccccc2-c2ccccc2C1=O | inactive
O=C(CN1CCOCC1)NCC[C@H]1CC[C@@H](NS(=O)(=O)c2ccc(Cl)cc2)[C@@H](CO)O1 | inactive
C[C@H]1CN([C@@H](C)CO)S(=O)(=O)c2ccc(C#CC3CC3)cc2O[C@@H]1CN(C)Cc1cccc(F)c1 | inactive
C[C@@H]1CN([C@@H](C)CO)C(=O)c2cc(NS(=O)(=O)c3ccc(Cl)cc3)ccc2O[C@@H]1CN(C)Cc1ccc(-c2ccccc2)cc1 | active
C[C@H](CO)N1C[C@H](C)[C@@H](CN(C)Cc2ccc(F)cc2)Oc2cc(C#CC3CC3)ccc2S1(=O)=O | inactive
C[C@@H]1CCCCO[C@H](CN(C)S(=O)(=O)c2ccccc2)[C@@H](C)CN([C@@H](C)CO)C(=O)c2cc(NS(C)(=O)=O)ccc2O1 | inactive
COC(=O)C1=C(C)NC(C)=C(C(=O)OCC(C)C)[C@@H]1c1ccccc1[N+](=O)[O-] | inactive
CCOC(=O)C1=C(COCCN)NC(C)=C(C(=O)OC)C1c1ccccc1Cl.O=S(=O)(O)c1ccccc1 (stereo unspecified) | active
Oc1cccc(c1)/C/1=C/2\CC/C(=C(\c3cccc(c3)O)c3ccc([nH]3)/C(=C\3/C=CC(=N3)/C(=C\3/C=CC1=N3)c1cccc(c1)O)c1cccc(c1)O)N2 | inactive

SMILES | cytotoxicity call
CC(C)Cc1ccc(CN2CC[C@@H](N)C2)cc1 | inactive
COc1nc2ccc(Br)cc2cc1[C@@H](c1ccccc1)[C@@](O)(CCN(C)C)c1cccc2ccccc12 | inactive
C[C@H]1CCCCO[C@H](CN(C)C(=O)Nc2ccc(F)cc2)[C@@H](C)CN([C@@H](C)CO)C(=O)c2cc(NS(=O)(=O)c3ccccc3)ccc2O1 | inactive
C[C@@H]1CN([C@H](C)CO)C(=O)c2cccc(NS(=O)(=O)c3ccc(F)cc3)c2O[C@H]1CN(C)S(=O)(=O)c1ccccc1 | inactive
CC(C)NC(=O)Nc1ccc2c(c1)C(=O)N([C@H](C)CO)C[C@H](C)[C@@H](CN(C)Cc1ccc(C(F)(F)F)cc1)OCCCC[C@@H](C)O2 | inactive
C[C@@H]1CN([C@H](C)CO)C(=O)c2cc(NC(=O)Cc3ccccc3)ccc2O[C@@H](C)CCCCO[C@H]1CN(C)C(=O)Nc1ccc2c(c1)OCO2 | inactive
COc1ccc(NC(=O)Nc2ccc3c(c2)C(=O)N([C@H](C)CO)C[C@H](C)[C@@H](CN(C)C(=O)Nc2ccc4c(c2)OCO4)OCCCC[C@H](C)O3)cc1 | active
CNC[C@H]1OCCCC[C@H](C)Oc2ccc(NC(=O)Nc3ccc(C(F)(F)F)cc3)cc2C(=O)N([C@H](C)CO)C[C@@H]1C | inactive
C[C@@H]1CCCCO[C@@H](CN(C)C(=O)c2ccccc2)[C@H](C)CN([C@@H](C)CO)C(=O)c2cc(NC(=O)Nc3ccccc3)ccc2O1 | inactive
CC[C@@]1(C)N[C@H](C(=O)O)CS1 | inactive
O=C1OC(=O)[C@H]2[C@@H]1[C@H]1CC[C@H]2O1 | active
CCCN1C[C@@H](C)[C@H](OC)CN(C)C(=O)c2cc(NS(=O)(=O)c3cn(C)cn3)ccc2OC[C@@H]1C | inactive
C[C@@H]1CCCCO[C@@H](CN(C)C(=O)c2ccncc2)[C@@H](C)CN([C@H](C)CO)C(=O)c2cc(NC(=O)C3CCCCC3)ccc2O1 | inactive
C[C@@H]1CCCCO[C@@H](CN(C)C(=O)Nc2cccc3ccccc23)[C@H](C)CN([C@@H](C)CO)C(=O)c2cc(NS(=O)(=O)c3ccc(F)cc3)ccc2O1 | inactive
[N-]=[N+]=Nc1ccccc1C[C@@]1(C(=O)N2CCCCC2)N=C(c2ccc(OCCCO)cc2)O[C@@H]1c1ccccc1 | inactive
C[C@H]1O[C@@H](O[C@H]2CC[C@@]3(C)[C@@H](CC[C@@]4(C)[C@@H]3CC=C3[C@H]5C[C@](C)(C(=O)O)CC[C@]5(C(=O)O[C@H]5O[C@@H](CO)[C@@H](O)[C@@H](O)[C@@H]5O)CC[C@@]34C)[C@@]2(C)CO)[C@@H](O)[C@@H](O[C@H]2O[C@@H](CO)[C@@H](O)[C@@H](O)[C@@H]2O)[C@@H]1O | inactive
C=CC[C@H](CC(=O)N[C@@H](CO)Cc1ccccc1)C(=O)N[C@@H](COC(=O)[C@@H](CC=C)Cc1ccc(F)cc1)Cc1ccccc1 | inactive
Cc1ccc(S(=O)(=O)Nc2ccc3c(c2)C(=O)N([C@H](C)CO)C[C@H](C)[C@H](CN(C)Cc2ccc(Cl)c(Cl)c2)OCCCC[C@H](C)O3)cc1 | inactive
Cc1ccc(S(=O)(=O)N2C[C@H](O)COC[C@H]3O[C@H](CC(=O)N4CCc5ccccc5C4)CC[C@@H]32)cc1 | inactive
CO[C@H]1CN(C)C(=O)c2cc(NC(=O)Nc3ccccc3F)ccc2OC[C@@H](C)N(CCC(F)(F)F)C[C@@H]1C | inactive
C[C@H](CO)N1C[C@H](C)[C@@H](CN(C)S(=O)(=O)c2ccc(Cl)cc2)Oc2ccc(N(C)C)cc2CC1=O | inactive
